This passage reports Inhibition results from ChEMBL document CHEMBL4513146, “CO-ADD screening of Karazin Kharkiv National University (Ukraine) compounds”.

One assay relates to Staphylococcus aureus. The settings on record: Concentration 32 ug.mL-1;; ASSAY_TEST Inhibition of Bacterial Growth; detection method Absorption (OD600); MEDIA CAMHB; plate type 384well; NBS; CORNING #3640; time 18 hr.
Another assay has as its system Escherichia coli. The settings on record: Concentration 32 ug.mL-1;; ASSAY_TEST Inhibition of Bacterial Growth; detection method Absorption (OD600); MEDIA CAMHB; plate type 384well; NBS; CORNING #3640; time 18 hr.

Results with a measured potency or affinity are listed apart.

Usually Inhibition stands for the relative decrease from the control value, in per cent. Take `COc1cccc(CN(c2ccc(F)cc2)S(=O)(=O)c2cccn3cnnc23)c1`: the Inhibition in the assay on Staphylococcus aureus is recorded as -5.01%; with Escherichia coli, -3.63%.
For the compound `COc1ccc(N2CCN(C(=O)Cn3nc4ccc(S(=O)(=O)C(C)(C)C)nn4c3=O)CC2)cc1`, the Inhibition in the assay on Staphylococcus aureus is on record as 12.76%; in the assay on Escherichia coli it was 0.99%.
For the compound `CSc1ccc(CNC(=O)Cn2nc3c(Oc4ccc(C)cc4)nccn3c2=O)cc1`, the Inhibition with Staphylococcus aureus is recorded as -14.59%; with Escherichia coli it was -5.13%.
In the same order, the values of `O=C(CSc1nnc2c(=O)n(-c3ccc(Br)cc3)ccn12)Nc1cccc(Cl)c1` are 2.58% and -6.43%.
In the same order, the values of `Cc1cccc(NC(=O)CSc2nnc3c(=O)n(-c4ccccc4)ccn23)c1` are 7.18% and -6.81%.
The matching figures for `O=C(CSc1nnc2c(=O)n(-c3ccccc3)ccn12)NCc1ccc(Cl)cc1`: 9.66% and -0.23%.
As to `COc1ccc(NC(=O)c2ccc3nn(CC(=O)Nc4cccc(OC)c4)c(=O)n3c2)cc1`, the Inhibition amounted to 15.63% with Staphylococcus aureus and 0.97% in the assay with Escherichia coli.
In the same order, the values of `CCOc1ccc(NC(=O)Cn2nc3ccc(-c4ccc(C)c(C)c4)nn3c2=O)cc1` are 3.86% and -6.73%.
The matching figures for `COc1ccc(NC(=O)Cn2nc3c4cc(-c5ccc(Cl)cc5)nn4ccn3c2=O)c(OC)c1`: 9.6% and 5.1%.
The matching figures for `CCOc1ccc(-n2ccn3c(SCC(=O)Nc4cc(OC)cc(OC)c4)nnc3c2=O)cc1`: 7.49% and -3.15%.
For `O=c1c2sccc2n2c(=O)n(Cc3ccccc3Cl)nc2n1Cc1cccs1`, the Inhibition with Staphylococcus aureus was -1.31%; in the assay on Escherichia coli it was -2.76%.
`COc1ccc(NC(=O)Cn2nc3c(Oc4cccc(F)c4)nccn3c2=O)cc1`: the Inhibition in the assay on Staphylococcus aureus is on record as -3.6%; with Escherichia coli, -10.71%.
In the same order, the values of `Cc1oc(-c2ccccc2)nc1CSc1nc2ccccc2n2c(C)nnc12` are 4.04% and 4.8%.
In the same order, the values of `Cc1ccc(Cn2c(=O)c3ccc(C(=O)NC4CCCC4)cc3n3c(=O)n(CC#N)nc23)cc1` are 2.21% and 1.56%.
For the compound `COc1ccc(-n2ccn3c(SCC(=O)N4CCN(c5ccccc5F)CC4)nnc3c2=O)cc1`, the Inhibition in the assay on Staphylococcus aureus is reported as 7.08%; in the assay on Escherichia coli it was -4.94%.
The matching figures for `Cc1nnc2ccc(S(=O)(=O)N(Cc3ccccc3F)c3ccc(Cl)cc3)cn12`: -12.68% and -19.04%.
The matching figures for `Cc1ccc(-c2ccc3nn(CC(=O)Nc4ccc(Br)cc4F)c(=O)n3n2)cc1`: 3.77% and -3%.
The matching figures for `Cc1ccc(Oc2nccn3c(=O)n(CC(=O)Nc4cccc(Br)c4)nc23)cc1`: 4.81% and -7.18%.
For `Cn1c(=O)c2ccc(C(=O)NC3CCCCC3)cc2n2c(=O)n(Cc3cccc(C(F)(F)F)c3)nc12`, the Inhibition with Staphylococcus aureus is 12.74%; in the assay with Escherichia coli, -0.17%.
In the same order, the values of `COc1cccc(Oc2nccn3c(=O)n(CC(=O)Nc4ccc(C(C)C)cc4)nc23)c1` are -2.58% and -7.16%.
The matching figures for `CC(C)c1nnc2c(=O)n(CC(=O)Nc3cc(Cl)ccc3Cl)c3ccccc3n12`: 3.75% and 5.3%.
In the same order, the values of `CCCn1c(=O)c2sccc2n2c(=O)n(Cc3ccc(Cl)cc3)nc12` are 1.51% and -6.17%.
As to `Cc1ccc(-c2ccc3nn(CC(=O)NCc4ccc(Cl)cc4)c(=O)n3n2)cc1C`, the results for the Inhibition in the assay with Staphylococcus aureus and in the assay with Escherichia coli were -0.74% and -5.52%, respectively.
In the same order, the values of `CC(C)CCn1c(=O)c2ccc(C(=O)NC3CCCCC3)cc2n2c(=S)[nH]nc12` are -4.78% and -9.84%.
The matching figures for `N#Cc1ccc(NC(=O)Cn2nc3c(SC4CCCCC4)nccn3c2=O)cc1`: 7.35% and -8.54%.
In the case of `O=C(Cn1nc2c(Sc3cccc(F)c3)nccn2c1=O)Nc1cccc(Br)c1`, the Inhibition in the assay with Staphylococcus aureus came to 3.89%; in the assay on Escherichia coli, 0.56%.
In the same order, the values of `COc1ccc(-c2cc3c4nn(CC(=O)NCc5ccc(Cl)cc5)c(=O)n4ccn3n2)cc1` are 12.72% and 5.93%.
The matching figures for `O=C(Cn1nc2ccc(SCc3ccc(Cl)cc3)nn2c1=O)Nc1ccccc1`: 5.05% and -4.3%.
The matching figures for `O=c1c2sccc2n2c(=O)n(Cc3ccc(F)cc3)nc2n1CCc1ccccc1`: 10.13% and 2.04%.
Consider `Cn1c(=O)c2sccc2n2c(=O)n(Cc3cccc(Br)c3)nc12`, for which the Inhibition in the assay on Staphylococcus aureus was 14.17%; with Escherichia coli, 0.53%.
The matching figures for `C=Cc1ccc(Cn2nc3c(=O)n(-c4ccc(C)c(C)c4)ccn3c2=O)cc1`: 0.4% and 3.59%.
Turning to `Cc1cccc(NC(=O)c2ccc3nn(CC(=O)N4CCc5ccccc5C4)c(=O)n3c2)c1`, the Inhibition is -5.11% with Staphylococcus aureus and -8.84% with Escherichia coli.
In the same order, the values of `O=C(Cn1nc2c(Oc3ccc(Cl)cc3)nccn2c1=O)Nc1ccc2c(c1)OCO2` are 6.57% and -7%.
The matching figures for `CC(C)Cn1c(=O)c2ccc(C(=O)NC3CCCC3)cc2n2c(=O)n(CC(=O)NC3CCCCC3)nc12`: -0.85% and -0.58%.
The matching figures for `COCCCNC(=O)CSc1nnc2c(=O)n(Cc3ccc(F)cc3)ccn12`: 10.54% and -1.15%.
As to `Cc1ccc(-c2ccc3nn(CC(=O)N4CCN(c5ccccc5F)CC4)c(=O)n3n2)cc1C`, the Inhibition with Staphylococcus aureus was 3.55%; with Escherichia coli it was -1.18%.
The matching figures for `COc1ccc(NC(=O)Cn2nc3c4cc(-c5ccc(C)c(C)c5)nn4ccn3c2=O)cc1OC`: 7.31% and -0.24%.
`CC(C)(C)Sc1ccc2nn(CC(=O)Nc3ccc(Cl)cc3)c(=O)n2n1`: the Inhibition in the assay on Staphylococcus aureus is 3.13%; in the assay on Escherichia coli, 0.89%.
The matching figures for `O=C(Cn1nc2c(SCc3ccccc3)nccn2c1=O)NCc1ccccc1`: -16.25% and -19.33%.
The matching figures for `Cc1ccc(NC(=O)Cn2c(=O)c3nnc(C)n3c3ccccc32)cc1C`: 17.12% and 0.02%.
The matching figures for `O=C(CCc1nnc2c3cc(-c4ccc(F)cc4)nn3ccn12)N1CCC(Cc2ccccc2)CC1`: 6.97% and -0.02%.
On to `COc1cccc(-n2ccn3c(SCc4cccc(F)c4)nnc3c2=O)c1`, for which the Inhibition is recorded as 11.5% with Staphylococcus aureus and -8.02% in the assay on Escherichia coli.
The matching figures for `COc1cccc(-n2ccn3c(SCC(=O)Nc4ccc(Cl)cc4)nnc3c2=O)c1`: 16.43% and -13.45%.
The matching figures for `Cc1ccc(NC(=O)Cn2nc3c(Sc4cccc(F)c4)nccn3c2=O)cc1F`: 12.19% and 1.14%.
In the same order, the values of `O=S(=O)(c1cccn2cnnc12)N(Cc1ccc(F)cc1)c1ccc(F)c(F)c1` are 8.71% and -1.75%.
As to `CCc1nnc2ccc(S(=O)(=O)N(Cc3ccc(F)cc3)c3ccc(OC)cc3)cn12`, the figures for the Inhibition with Staphylococcus aureus and in the assay with Escherichia coli were 6.39% and -3.2%, respectively.
Consider `CCOC(=O)N1CCN(C(=O)CCc2nnc3c4cc(-c5ccccc5)nn4ccn23)CC1`, for which the Inhibition in the assay on Staphylococcus aureus is on record as 4.14%; with Escherichia coli, -0.18%.
For `Cc1ccc(CNC(=O)CSc2nnc3c(=O)n(-c4ccccc4)ccn23)cc1`, the Inhibition is reported as 12.76% in the assay on Staphylococcus aureus and 0.71% with Escherichia coli.
The matching figures for `Cc1cc2nn(CC(=O)Nc3cccc(C)c3C)c(=O)n2c(Nc2ccc(F)c(C)c2)n1`: 2.54% and -7.8%.
In the same order, the values of `CCc1ccc(N(Cc2cccc(Cl)c2)S(=O)(=O)c2cccn3c(C)nnc23)cc1` are 10.13% and -1.93%.
With `Cc1ccc(Sc2nccn3c(=O)n(CC(=O)Nc4ccc(C)cc4Br)nc23)c(C)c1`, the Inhibition in the assay with Staphylococcus aureus was 8.09%; in the assay on Escherichia coli, -4.19%.
The matching figures for `COc1ccc(Cl)cc1NC(=O)Cn1nc2c(Sc3ccc(C)cc3C)nccn2c1=O`: -3.15% and -8.38%.
In the same order, the values of `COCCCNC(=O)CSc1nnc2c(=O)n(Cc3ccccc3)ccn12` are 7.01% and -1.7%.
As to `CCOC(=O)c1ccccc1NC(=O)Cn1nc2ccc(Sc3ccc(C)cc3)nn2c1=O`, the Inhibition was found to be 14.05% in the assay with Staphylococcus aureus and 1.21% in the assay on Escherichia coli.
In the same order, the values of `O=C(Cn1nc2ccc(C(=O)NCc3ccccc3)cn2c1=O)Nc1ccc(Br)cc1` are 3.47% and -7.68%.
In the same order, the values of `Cc1ccc(-c2ccc3nn(CC(=O)Nc4ccc(Cl)cc4)c(=O)n3n2)cc1C` are 7.83% and -3.03%.
As to `O=c1c2nn(Cc3ccccc3F)c(=O)n2ccn1-c1ccccc1`, the Inhibition in the assay with Staphylococcus aureus is given as 4.1%; with Escherichia coli it was -4.13%.
Regarding `CCCCn1c(=O)c2sccc2n2c(CCC(=O)NC(C)C34CC5CC(CC(C5)C3)C4)nnc12` (configuration not stated), the Inhibition with Staphylococcus aureus was found to be 9.01%; in the assay on Escherichia coli, 0.33%.
In the same order, the values of `COC(=O)c1ccc(NC(=O)Cn2nc3ccc(S(=O)(=O)C4CCCCC4)nn3c2=O)cc1` are 8.6% and -7.53%.
In the same order, the values of `CCOC(=O)c1ccc(NC(=O)Cn2nc3c(SC4CCCCC4)nccn3c2=O)cc1` are 5.44% and -5.89%.
On to `COc1ccc(OC)c(NC(=O)Cn2nc3ccc(-c4ccc(C)cc4)nn3c2=O)c1`, for which the Inhibition in the assay on Staphylococcus aureus is -7.96%; with Escherichia coli, -11.89%.
The matching figures for `CC(C)Cn1c(=O)c2ccc(C(=O)NC3CCCCC3)cc2n2c(=O)n(CC#N)nc12`: 8.84% and -0.16%.
In the same order, the values of `CCCNC(=O)Cn1nc2n(Cc3ccco3)c(=O)c3sccc3n2c1=O` are 2.17% and -0.94%.
In the same order, the values of `COc1ccc(C(C)NC(=O)CCc2nnc3ccc(-c4ccc(C)c(C)c4)nn23)cc1OC` (configuration not stated) are 7.27% and -3.17%.
`Cc1cc2nn(CC(=O)Nc3ccccc3C)c(=O)n2c(Nc2ccc(F)c(C)c2)n1`: the Inhibition with Staphylococcus aureus is recorded as 4.45%; in the assay with Escherichia coli it was -4.23%.
As for `Cc1ccc(-c2cc3c4nn(CC(=O)Nc5ccc6c(c5)OCO6)c(=O)n4ccn3n2)cc1C`, the Inhibition with Staphylococcus aureus was -8.73%; in the assay on Escherichia coli, -12.23%.
In the same order, the values of `O=C(CSc1nnc2c(=O)n(-c3ccccc3)ccn12)Nc1cc(F)ccc1F` are 5.32% and -13.66%.
For the compound `Cc1ccc(C)c(NC(=O)Cn2nc3c(Sc4ccccc4)nccn3c2=O)c1`, the Inhibition in the assay on Staphylococcus aureus is given as 6.23%; in the assay on Escherichia coli, -5.56%.
In the same order, the values of `Cc1ccc(-c2cc3c4nn(CC(=O)Nc5ccc(C)c(Cl)c5)c(=O)n4ccn3n2)cc1C` are -5.06% and -1.24%.
The matching figures for `CCc1nnc2c(S(=O)(=O)N(Cc3ccccc3F)c3ccc(F)cc3)cccn12`: 1.79% and -1.76%.
In the same order, the values of `O=c1n(Cc2cccc(C(F)(F)F)c2)nc2ccc(S(=O)(=O)N3CCCCC3)cn12` are 14.29% and 0.28%.
